Laboratory results from PubChem BioAssay (NCATS).
Where “and” joins values, the source holds several entries; their conditions need not be identical. Equal entries are not always repeated. Results filed as inconclusive are left out. Calls of active or inactive are those of the source. Calls follow the shape of the dose curve; as a rule, active = well fitted cell-killing curve with a large enough effect; inconclusive = small, poorly fitted or top-dose-only effect; inactive = flat fitted curve, though single readings scatter.

assay: Cellular viability qHTS for adrenocortical cancer (ACC) cell line NCI-H295R (AID 1963990); conditions: CellTiter-Glo ATP luminescence, 48 h; series mostly up to 46.1 µM; activity change, negative = viability loss: at the top concentration; also: nearly all actives have a fitted effect of over 60% in size
Description: PI: Naris Nilubol, MD Surgical Oncology Program, National Cancer Institute (NCI) National Institute of Health (NIH), Bethesda, Maryland Adrenocortical cancer (ACC) is a rare malignancy with poor survival outcomes and few treatment options. Currently, mitotane is the only FDA-approved therapy for ACC. Although adjuvant radiation therapy is rarely utilized, it has the potential to improve survival in select cases. Through a quantitative high-throughput drug screen (qHTS), we identified auranofin (AF), a thioredoxin reductase (TXNRD) inhibitor, as a promising candidate drug. This study aims to evaluate whether AF can enhance the efficacy of radiation therapy in the treatment of ACC. Two human ACC cell lines, SW-13 and NCI-H295R, were screened using the National Center for Advancing Translational Sciences (NCATS) Pharmaceutical Collection (NPC) and the Mechanism Interrogation PlatE (MIPE) library (~4,991 compounds). CellTiter-Glo (Cat # G7570, Promega, Madison, WI) was utilized to measure cell viability. Described herein are the results of the corresponding viability assay.
PROTOCOL TABLE (as described by Inglese J, Shamu CE and Guy RK. 2007) SEQUENCE No. (e.g., 1, 2, 3, etc.); […] (e.g., Cells, Incubation, Reagent, etc.); VALUE; DESCRIPTION. 1; Cells; 5 uL; white, solid-bottom, 1536-well tissue-culture treated plates. 2; Time; overnight culture at 37C with 5% CO2. 3; Compounds and control; 23 nL; Kalypsis pin tool (Wako USA) equipped with a 1536-well pin head to transfer to the assay plates. 4; Time; 48 hours; 37C with 5% CO2. 5; Reagent; 4 uL; CellTiter-Glo luminescent substrate mix. 6; Time; 20 min at room temperature. 7; Detection; Luminescence; ViewLux plate reader NOTES (numbers refer to Sequence numbers above) 1. NCI-H295R cells were harvested from a T175 flask and resuspended in ITS-supplemented DMEM serum-free medium at a concentration of 300 000 cells/mL. Then 5 uL of resuspended cells were dispensed into each well of white, solid-bottom, 1536-well tissue-culture-treated plates using a multidrop combi dispenser. The plates were covered with stainless steel gasket lids. 2-3. The plates were cultured overnight at 37C with 5% CO2. Twenty-three nL of compounds (eight selected concentrations from the NPC / MIPE) or positive control (10 mM stock of bortezomib) in DMSO was transferred to each well of the assay plate using a pin tool (Kalypsys, San Diego, CA, USA). The final concentration of the compounds in the 5 uL assay volume ranged from 0.5 nM to 46 uM. 4-6. After 48 hours of incubation at 37C and 5% CO2, 4 uL of CellTilter-Glo luminescent substrate mix (Promega, Madison, WI, USA) was added to each well. Then the plates were incubated for 20 minutes at room temperature. 7. After incubation, luminescence was measured using a ViewLux plate reader (PerkinElmer, Waltham, MA, USA) with a clear filter was used to measure the number of metabolically competent cells. To determine compound activity in the qHTS assay, the titration-response data for each sample was plotted and modeled by a four-parameter logistic fit yielding IC50 and efficacy (maximal response) values. Raw plate reads for each titration point were normalized relative to positive control ([…], 100% inhibition) and DMSO-only wells (basal, 0%). REFERENCES: Inglese J, Shamu CE and Guy RK, Reporting data from high throughput screening of small molecule libraries, Nature Chemical Biology, 2007, 3(8): 438-441. doi.org/10.1038/nchembio0807-438.

Structure (SMILES)	Potency	activity change, negative = viability loss
Cc1cc(O)c2ccccc2c1O	20.6 µM (active)	–
Nc1nc2ccccc2n1Cc1ccc(F)cc1	–	-23.8% (inactive)
CCc1cc(Nc2nccc(-c3c(-c4ccc(OC)c(C(=O)Nc5c(F)cccc5F)c4)nc4ccccn34)n2)c(OC)cc1N1CCC(N2CCN(S(C)(=O)=O)CC2)CC1	–	-15.4% (inactive)
O=C(CCBr)N1CCN(C(=O)CCBr)CC1	–	-12.9% (inactive)
O=C1NCN(c2ccccc2)C12CCN(CCCC(c1ccc(F)cc1)c1ccc(F)cc1)CC2	3.26 µM (active)	–
Cc1c(Cl)cccc1S(=O)(=O)Nc1nc(CCN2CCOCC2=O)cs1	–	5.08% (inactive)
COc1ccc2cc(CCC(C)=O)ccc2c1	–	19.2% (inactive)
COC(=O)N(CC(=O)O)Cc1cccc(OCc2nc(-c3ccc(Cl)cc3)oc2C)c1	–	-17.1% (inactive)
CS[C@H]1SC[C@@H]2C(=O)N(C)[C@H](C(C)C)C(=O)OC[C@H](NC(=O)c3cnc4ccccc4n3)C(=O)N[C@H](C)C(=O)N(C)[C@H]1C(=O)N(C)[C@H](C(C)C)C(=O)OC[C@H](NC(=O)c1cnc3ccccc3n1)C(=O)N[C@H](C)C(=O)N2C	0.1 µM (active)	–
NC(=S)N/N=C/c1ncccc1N	–	-1.6% (inactive)
OCCN1CCN(CCCN2c3ccccc3C=Cc3ccccc32)CC1	–	-28% (inactive)
NCCNc1cccc2ccccc12	20.6 µM (active)	–
CC/C(=C(/c1ccc(O)cc1)c1ccc(OCCNC)cc1)c1ccccc1	–	9.53% (inactive)
O=C(Cc1ccccc1)Nc1nnc(CCSCCc2nnc(NC(=O)Cc3ccccc3)s2)s1	–	0.107% (inactive)
NC(=O)c1c(OCc2c(F)cc(Br)cc2F)nsc1NC(=O)NCCCCN1CCCC1	22.4 µM (active)	–
Nc1ccc2c(c1)CN1C(=O)c3ccccc3C1=N2	–	-21% [at 20 µM] (inactive)
O=C1Nc2ccccc2C1(c1ccc(O)cc1)c1ccc(O)cc1	–	0.0188% (inactive)
O=C(O)c1c(O)c(-c2ccccc2)nc2ccccc12	–	-12.2% (inactive)
CC(=O)NCC(=O)N1[C@@H]2CC[C@H]1c1ccc(Nc3ncc(C(F)(F)F)c(NC4CCC4)n3)cc12	4.47 µM (active)	–
O=C1CC[C@H](N2Cc3c(OCc4ccc(CN5CCOCC5)cc4)cccc3C2=O)C(=O)N1	–	-9.45% (inactive)

Structure (SMILES)	Potency	activity change, negative = viability loss
C=C[C@@H]1CN2CCC1C[C@H]2[C@H](O)c1ccnc2ccc(OC)cc12 (stereo not given in full)	–	1.4% (inactive)
COc1ccc(-n2nc(CCC(=O)N(C)O)cc2-c2ccc(Cl)cc2)cc1	16.4 µM (active)	–
CCc1cccc(N(C)C(N)=Nc2cccc3ccccc23)c1	20.6 µM (active)	–
Nc1ncnc2c1c(COc1cccc(Cl)c1)nn2C1CCOCC1	–	-23.2% (inactive)
CCCCOc1cc(C(=O)NCCN(CC)CC)c2ccccc2n1	20.6 µM (active)	–
O=C(CCCN1CCN(c2ccccn2)CC1)c1ccc(F)cc1	–	3.03% (inactive)
c1ccc2occc2c1	–	-22.6% [at 92.7 µM] (inactive)
CCn1c(=O)c2c(nc(/C=C/c3ccc(OC)c(OC)c3)n2C)n(CC)c1=O	–	-8.7% (inactive)
C=CCN(/C=C1\C(=O)O[C@@H](COC)[C@]2(C)C1=C(O)C(=O)C1=C2[C@@H](OC(C)=O)C[C@]2(C)C(=O)CC[C@H]12)CC=C	28.2 µM (active)	–
Nc1n[n+]([O-])c2ccccc2[n+]1[O-]	17.8 µM (active)	–
CCC(=O)OCC(=O)C1(OC(=O)CC)C(C)CC2C3CCC4=CC(=O)C=CC4(C)C3(F)C(O)CC21C (stereo not given)	4.47 µM (active)	–
CN1CCN(C2=Nc3cc(F)ccc3Cc3ccccc32)CC1	–	-9.15% (inactive)
CCCCOC(=O)c1ccc(N)cc1	–	-16.9% (inactive)
O=C(Nc1ccc(S(=O)(=O)N2CCOCC2)cc1)c1cc(Cl)ccc1NS(=O)(=O)c1ccc(Cl)s1	20.6 µM (active) and 25.1 µM (active)	–
CCCOC(C(=O)OC1CCN(C)CC1)(c1ccccc1)c1ccccc1	23.1 µM (active)	–
CC(=O)N1CCC(Nc2cc(C(=O)NC[C@H](O)CN3CCc4ccccc4C3)ncn2)CC1	–	-18% (inactive)
OC(CCN1CCCCC1)(c1ccccc1)C1CCCCC1 (stereo not given)	4.61 µM (active)	–
CN(C)CCOC(c1ccccc1)c1ccc(Br)cc1 (stereo not given)	13 µM (active)	–
N#Cc1ccc(Oc2ccc3c(c2)COB3O)cc1	–	-8.51% (inactive)
CCOC(=O)N1CCC(Nc2ccc(Cl)cc2N)CC1	16.4 µM (active)	–
